Compounds without any hit were thinned out: in the full panel of roughly 83,000, 20% have a hit.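 96-well plates, one dose, 48 hours. Percent growth reported; active if below 10.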 A number with no mark means an inactive call. The source made the active and inactive calls.
How the values were obtained:
Experiment in all cases: NCI-60 one-dose screen, 48 h (100 = growth as untreated, 0 = no growth, -100 = all killed)
Conditions in all cases: 10 µM unless noted
SK-MEL-2 melanoma = test system: SK-MEL-2 melanoma
EKVX NSCLC = test system: EKVX NSCLC
SN12C renal = test system: SN12C renal
UO-31 renal = test system: UO-31 renal
TK-10 renal = test system: TK-10 renal
ACHN renal = test system: ACHN renal
CAKI-1 renal = test system: CAKI-1 renal
A498 renal = test system: A498 renal
CCRF-CEM leukemia = test system: CCRF-CEM leukemia
MOLT-4 leukemia = test system: MOLT-4 leukemia

| Compound | growth (SK-MEL-2 melanoma) | growth (EKVX NSCLC) | growth (SN12C renal) | growth (UO-31 renal) | growth (TK-10 renal) | growth (ACHN renal) | growth (CAKI-1 renal) | growth (A498 renal) | growth (CCRF-CEM leukemia) | growth (MOLT-4 leukemia) |
| --- | --- | --- | --- | --- | --- | --- | --- | --- | --- | --- |
| CCN(CC)CCNC(=O)c1ccc(-c2nc3ccc4[nH]ncc4c3c3c2CCCC3)cc1 | 60.5% | 51% | 70.9% | 40.3% | 47.7% | 24.7% | 9.09% (active) | 16.9% | 47% | 50% |
| Clc1ccc(-c2nc(-c3c[nH]c4ncccc34)cs2)cc1 | 72% [100 µM] | 34.7% [100 µM] | 62.4% [100 µM] | 65.7% [100 µM] | 39.7% [100 µM] | 66.9% [100 µM] | 49.4% [100 µM] | 47.2% [100 µM] | 109% [100 µM] | 98.1% [100 µM] |
| N#CC(C#N)N=Nc1ccc(Cl)cc1Cl | 99.9% | 99.3% | 82.9% | 57.8% | 90.8% | 58.4% | 70.8% | 84.7% | 48.3% | 75.5% |
| CC1=C(C(=O)n2c3ccccc3c3ccccc32)C(c2cccc([N+](=O)[O-])c2)C(C(=O)n2c3ccccc3c3ccccc32)=C(C)N1 | 102% | 102% | 99.9% | 71.4% | 104% | 93.4% | 77.5% | 93.1% | 88.7% | 83.1% |
| Cc1cc2nc(-c3c(-c4ccc(F)cc4)nc4sccn34)[nH]c2cc1C | 100% | 103% | 98.6% | 78.6% | 86% | 93.6% | 89.9% | 89.2% | 90.1% | 83.4% |
| C[C@@H](CO)[C@@H]1CC[C@]2(C(=O)N3CCN(C)CC3)CC[C@]3(C)[C@H](CC[C@@H]4[C@@]5(C)CC[C@H](O)C(C)(C)[C@@H]5CC[C@]43C)[C@@H]12 | 90.1% | 88.4% | 71.9% | 64.7% | 113% | 89.6% | 78.2% | 89% | -5.45% (active) | 39.2% |
| CC(CN)[C@@H]1CC[C@]2(CO)CC[C@]3(C)[C@H](CC[C@@H]4[C@@]5(C)CCC(N)C(C)(C)[C@@H]5CC[C@]43C)[C@@H]12 (stereo not given in full) | 81.6% | -44.7% (active) | 25.5% | 0.963% (active) | 57.7% | 17.7% | 33.7% | 92.2% | -32.1% (active) | -35.1% (active) |
| O=C(N/N=C/c1ccc(Cl)cc1Cl)c1ccc2nc(-c3ccc(Cl)cc3)[nH]c2c1 | 38.9% | 8.23% (active) | -36.9% (active) | 21.6% | -4.33% (active) | -20.2% (active) | 61.2% | 56.2% | 15.5% | 4.45% (active) |
| C#CCOc1ccc2ncnc(Nc3cccc(NC(=O)CCl)c3)c2c1 | 69.7% | 92.9% | 69.4% | 59.5% | 73.4% | 65.8% | 81.2% | 89.1% | 16.1% | 18.1% |
| O=C1Nc2ccc(F)cc2/C1=C\c1nc(-c2ccccc2F)n2ccccc12 | 38.3% | 102% | 87.1% | 77.6% | 97.5% | 8.93% (active) | 68.4% | 111% | 70.8% | 81.2% |
| O=C(Nc1ccc(F)cc1)Nc1ccccc1CNc1nc(Nc2ccc(OCCN3CCCC3)cc2)ncc1Cl | 99% | 53.9% | -21.7% (active) | -81.5% (active) | 47.2% | -61.9% (active) | 31.2% | 80.4% | 6.77% (active) | 14.1% |
| CC/C(Cc1ccccc1)=C(\c1ccc(OCCN2CCCCCC2)cc1)c1ccc(OC(=O)NCc2ccccc2)cc1 | 98.9% | 69.5% | 66% | 59.2% | 91.6% | 95% | 93.8% | 82.5% | 47.5% | 42.6% |
| CNC(=O)c1c(NC(=O)c2ccc(C(C)(C)C)cc2)sc2c(CN(C)C)c(O)ccc12 | -53% (active) | 63.3% | 4.62% (active) | -78.5% (active) | 87.5% | -22.3% (active) | -13.1% (active) | 53.1% | -7.61% (active) | -35.5% (active) |
| O=C1NC(=O)c2c1c1c3ccccc3[nH]c1c1oc3cc(Br)ccc3c21 | 96.9% | 69.9% | 78.7% | 36.9% | 126% | 55.2% | 38.7% | 26.5% | 50.9% | 40.4% |
| COc1ccc(NC(=O)c2sc3nc4c(cc3c2N)CCCC4)cc1 | 34.9% | 44.3% | 60.8% | 48% | 38.8% | 49.3% | 38.5% | 5.75% (active) | 9.46% (active) | 21.5% |
| CCCNc1nc2ccccc2c2c(=O)c3cccc(Cl)c3sc12 | 102% | 85.1% | 105% | 66.9% | 129% | 92.7% | 71.7% | 124% | 92.2% | 93.9% |
| N#C/C(=C\c1ccc(Cl)cc1Cl)C(=O)Nc1ncc(Cc2ccc(Cl)c(Cl)c2)s1 | 88.8% | 96.1% | 92.2% | 65.7% | 80.7% | 47.7% | 52.3% | 101% | 87.7% | 92.9% |
| CCNCc1ccc(O)c2ncccc12 | 15.4% | 25.1% | 34% | 18.1% | 5.97% (active) | 22.7% | 35.3% | 59.5% | 27.3% | 29% |
| C=CC(=O)NCCOc1cccc(Nc2cc(NCCCNC(=O)C3CCC3)c(Br)cn2)c1 | -43.8% (active) | -13.6% (active) | 3.07% (active) | -42.2% (active) | -43.4% (active) | 7.24% (active) | -38.2% (active) | -54% (active) | 1.92% (active) | -10.5% (active) |
| CCNC(=O)Oc1ccc(/C(=C(/C)Cc2ccc(OC)cc2)c2ccc(OCCN3CCCCCC3)cc2)cc1 | 87% | 71.3% | 69.2% | 52.9% | 84.2% | 94.2% | 82.5% | 70.5% | 41.6% | 35.2% |
| COc1ccc(-c2cn(-c3ccc(Cl)cc3)c(SCC(=O)c3ccc([N+](=O)[O-])cc3)n2)cc1 | 73.6% | 95% | 78.3% | 82.5% | 55.9% | 81.5% | 76.1% | 85.2% | 93.8% | 83.5% |
| CN1C(=O)N(C)C2C1NC(=S)N2/N=C/C=C/c1ccccc1[N+](=O)[O-] (stereo not given) | 17% | 43.6% | 31.4% | 44.6% | 42.8% | 30.7% | 23% | 10.8% | 7.73% (active) | 27.8% |
| CCOC(=O)c1c(-c2ccc(Cl)cc2)c(C#N)c2c(C#N)c(N)nn2c1N | 52.5% | 60.1% | 79.1% | 66.4% | 84.4% | 72% | 66% | 29.3% | 30.5% | 25.6% |
| CN(C)c1ccc(/C=C/C(=O)c2ccccc2)cc1 | 93.5% | 97.9% | 84.8% | 67.5% | 74.5% | 109% | 97.1% | 74% | 66.1% | 76.3% |
| CC(C)c1ccc(-n2c(=S)[nH]c3sc4c(c3c2=O)CCC(=O)C4)cc1 | 91.4% | 47% | 50.8% | 46.9% | 106% | 82% | 74.2% | 112% | 18.2% | 75.7% |
| C#CC#CC#CC#CC#CC#CC#CC#CCC1OCC(COC(=O)O[C@@H](C(=O)O[C@H]2C[C@@]3(O)[C@@H](OC(=O)c4ccccc4)[C@@H]4[C@]5(OC(C)=O)CO[C@@H]5C[C@H](O)[C@@]4(C)C(=O)[C@H](OC(C)=O)C(=C2C)C3(C)C)[C@@H](NC(=O)c2ccccc2)c2ccccc2)O1 (stereo not given in full) | 30.9% | 45.5% | 21.4% | 81.7% | 48% | 45.4% | 49.6% | -8.03% (active) | 12.1% | 20.7% |

Source: PubChem BioAssay (NCI)
